Source: PubChem BioAssay (National Center for Advancing Translational Sciences (NCATS))
The list is not random: actives were taken first. Their share in the collection is about 18%.
CtBP-E1A inh: qHTS Assay for Inhibitors of the CtBP/E1A Interaction; CtBP / adenovirus E1A interaction (AlphaScreen); AlphaScreen GST-E1A/His-CtBP binding, 1536-well; active compounds read low; activity change, % (test concentration not listed); actives 0.49% (n = 340,000); AID 651724, 2012; in the data active = activity change below about -65%; inconclusive = mostly about -30% to -63%
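Protein mix (5X: 125 nM each GST-E1A, His-CtBP) was incubated with pinned compound 2 h at 37 deg C in dark, in 50 mM Tris pH 8.0 buffer with 300 mM NaCl. Glutathione donor and nickel acceptor beads followed; AlphaScreen signal read after 1 h.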
IL1B secr inh: qHTS for Inhibitors of Inflammasome Signaling: IL-1-beta AlphaLISA Primary Screen; THP-1 LPS/ATP IL-1B secretion, AlphaLISA, 16 h; active compounds read low; activity change, % at 57.5 µM; actives 4.7% (n = 360,000); AID 743279, 2014; in the data active = activity change below about -50%; inconclusive = mostly about -30% to -49%
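THP-1 cells pretreated 1 hr with compounds (up to 57.5 uM final), then stimulated with LPS (250 ng/mL final) plus ATP (1.25 mM final); secreted IL-1B measured by AlphaLISA after 16 hr, decreased signal indicating inhibition.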
DT40 TDP1 no CPT: qHTS for Inhibitors of human tyrosyl-DNA phosphodiesterase 1 (TDP1): qHTS in cells in absence of CPT; DT40 Tdp1-/- hTDP1 cells, no CPT, ATP luminescence, 48 h; Potency, µM (doses to about 46.2 µM), inactives show at the highest dose activity change, negative = growth inhibition, actives largely listed as inhibitors; actives 15% (n = 420,000); note: potency is the fitted concentration of half-maximal effect; nearly all actives have a fitted effect of over 55% in size
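No-CPT arm: Tdp1-/-;hTDP1 DT40 cells (400/well) plus compounds, incubated ≥48 hr at 37 °C. Readout CellTiter-Glo luminescence.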
Six1-Eya2 inh: qHTS Assay for Inhibitors of the Six1/Eya2 Interaction | activity change, % (no concentration beside the values) | AID 651725, 2012 | AlphaScreen GST-Six1/His-Eya2 binding, biochemical; active compounds read low | actives 0.56% (n = 360,000); in the data active = activity change below about -65%; inconclusive = mostly about -30% to -63%
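Compounds are tested against tagged Six1 and Eya2 proteins bridged by glutathione donor and nickel acceptor beads; after a one-hour incubation at 37 °C without light, AlphaScreen emission is recorded.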
TDP1 cell CPT: qHTS for Inhibitors of human tyrosyl-DNA phosphodiesterase 1 (TDP1): qHTS in cells in presence of CPT. chicken DT40 Tdp1-/-;hTDP1 cells + 20 nM CPT, ATP luminescence, 48 h. Potency, µM (series often up to 46.2 µM), for inactives: at the top dose activity change, negative = growth inhibition, usual class: inhibitors. actives 12% (n = 420,000); note: potency is the fitted concentration of half-maximal effect; nearly all actives have a fitted effect of over 55% in size
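Cell growth measured by CellTiter-Glo luminescence after a minimum 48 h, 37 C compound exposure with 20 nM CPT in Tdp1-knockout DT40 cells stably expressing hTDP1, seeded 400/well; qHTS titration format.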
TDP1 inh: qHTS Assay for Inhibitors of Tyrosyl-DNA Phosphodiesterase (TDP1) | Tyrosyl-DNA phosphodiesterase 1 (Homo sapiens), Q9NUW8 | recombinant TDP1, AlphaScreen DNA substrate cleavage | actives 0.28% (n = 350,000) | Potency, µM (highest dose often 130 µM), for the others: top-dose activity change, negative = inhibition, most hits filed as inhibitors; note: potency is the fitted concentration of half-maximal effect; nearly all actives have a fitted effect of over 40% in size
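Signal: AlphaScreen proximity between streptavidin donor and anti-FITC acceptor beads on intact substrate. Reaction: Tdp1 1 nM, substrate 15 nM final, 5 min RT after 15 min compound preincubation.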
The depositor's hits bear a star; ? = inconclusive; . = no result shown; ! = not confirmed by another sample; [ ] = dose if it differs, or a comment. Unless noted, calls come from the whole dose curve; as a rule, active = well fitted curve in the direction sought with a large enough effect; inconclusive = small, poorly fitted or top-dose-only effect, or another doubt; inactive = no such curve, though single readings can be large; an effect the other way counts as inactive or inconclusive. % is set by controls: 0 for no effect and ±100 for the full control effect.

SMILES	CtBP-E1A inh	IL1B secr inh	DT40 TDP1 no CPT	Six1-Eya2 inh	TDP1 cell CPT	TDP1 inh
COc1ccc(CCN(C)C(=O)CSc2nnc(-c3ccco3)o2)cc1OC	6.7	-8.3	2.7%	-3.3	-5.2%	5.4%
COc1ccc([C@@H]2CC=C(C(=O)O)[C@H](c3ccc(Br)cc3)N2S(=O)(=O)c2ccccc2C)cc1	6.5	0.0	?	-0.2	3.1%	2.1%
COc1ccc(NC(=O)c2c(Cl)n(C)c3ccccc23)cc1	-1.2	18.4	8.2µM*	-8.5	8.2µM*	-1.0%
CCC1(C)NC(c2ccc3c(c2)OCO3)=CC(c2ccccc2O)N1 (stereo not drawn)	.	.	11.2µM*	.	?	1.6%
Cc1ccccc1-c1ccc(CN2C(C)C(=O)N(Cc3cn(Cc4ccco4)nn3)CCS2(=O)=O)cc1 (stereo not drawn)	-18.4	?	?	-6.0	?	.
CN(C)C(CNC(=O)c1cc(S(=O)(=O)N(C)c2ccccc2)ccc1Cl)c1ccccc1 (stereo not drawn)	-9.2	-10.2	6.51µM*	1.9	5.8µM*	4.2%
CC1(C(=O)NS(=O)(=O)c2cccc(OC(F)F)c2)CCN1C(=O)c1ccccc1 (stereo not drawn)	4.9	38.4	-5.8%	0.8	-15.0%	.
CCN(CC)C(=O)Cn1cc(C(=O)C(=O)NCCCn2ccnc2)c2ccccc21	-4.0	8.2	-3.2%	3.5	9.7%	5.3%
COc1cc(OC)c(-c2nc(-c3ccncc3)no2)cc1OC	.	.	16.4µM*	11.7	?	.
COc1cc(OC)c2c(C)cc(=O)oc2c1C(CCN1CCCC(C)C1)c1ccc(N(C)C)cc1 (stereo not drawn)	.	.	.	.	.	19.7%
Clc1ccc2c(c1)[C@H]1OCC[C@H]1[C@@H](c1ccco1)N2	-5.4	-16.7	?	-9.9	-78.3%	4.8%
O=C(O)c1cccc(N2C(=O)c3cc([N+](=O)[O-])cc4cc([N+](=O)[O-])cc(c34)C2=O)c1	-68.3*	-19.7	?	-74.8*	?	.
Cc1ccccc1N1CCN(C2CCCN(C(=O)c3ccc(Cl)s3)C2)CC1 (stereo not drawn)	-0.8	-11.0	?	-6.0	?	4.6%
CN(Cc1ccco1)C(=O)c1ccc(S(=O)(=O)N2CCCCCC2)cc1	5.2	?	-9.2%	-1.4	-24.9%	1.7%
COc1ccc(/C=N/n2c(=O)[nH]c3c([nH]c4ccc(F)cc43)c2=O)cc1CN1CCCCC1	-12.3	0.5	-10.1%	-23.2	15.8%	3.8%
COc1ccc(C2=Nc3cccc4cccc(c34)N2)cc1	10.2	17.1	16.4µM*	-0.2	?	-7.9%
COc1ccccc1CN1CC2(CCN(C(=O)c3cc(C(F)(F)F)cc(C(F)(F)F)c3)CC2)C1	.	.	?	.	3.4%	.
C[C@]12C(=O)N(c3ccc(C(F)(F)F)cc3)C(=O)N1[C@H]1c3ccccc3OC[C@@H]1[C@H]2c1ccccc1	-5.8	5.0	?	-6.2	?	1.0%
Brc1cccc(-c2nc3c4ccccc4ccn3c2Cc2ccccc2)c1	3.7	6.8	?	0.4	20.6µM*	.
CCOC(=O)c1ccc(-n2c(CN3CCC(C(N)=O)CC3)nc3ccc([N+](=O)[O-])cc3c2=O)cc1	-6.9	0.0	-11.2%	0.8	?	5.3%
Cc1ccc(-c2cc(C(=O)N3CCOCC3)c3ccccc3n2)o1	1.6	6.3	18.4µM*	-6.3	?	0.8%
COCCn1ccc2c(OCC(=O)Nc3cccc(C(F)(F)F)c3)cccc2c1=O	.	.	23.1µM*	.	?	-7.8%
Cc1cnc(N)nc1-c1ccccc1	2.4	-17.3	-17.4%	1.4	-2.3%	.
O=C(c1ccc(Cl)c(Cl)c1)N1CCC(=O)N(C(COCc2cccc(Cl)c2)Cc2ccccc2)CC1 (stereo not drawn)	.	-67.6*	?	5.3	?	2.6%
